# Measured values: PubChem BioAssay (NCI)
# About 83,000 compounds went through this panel and 20% of them were active in at least one assay; those are over-represented in the sample as a whole.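 For each line, cells grew in 96-well plates with the test compound present at a single concentration for 48 hours.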 Unmarked numbers belong to inactive results. Activity calls are given as the source filed them. How the source made its calls: active means growth percent below 10; inactive means the rest.
# System: HL-60(TB) leukemia
# Experiment: NCI-60 one-dose screen, 48 h (100 = growth as untreated, 0 = no growth, -100 = all killed)
# Details: 10 µM unless noted
row,Structure (SMILES),growth
1,CC(C)c1ccc(Cc2cnc(NC(=O)c3cc(Br)cs3)s2)cc1,-24% (active)
2,CNC(=O)c1cc(Oc2ccc3c(c2)sc2nc(-c4cc(C(F)(F)F)cc(C(F)(F)F)c4)cn23)ccn1,45.7%
3,O=C1NC(=O)C(Cc2ccc(OCc3ccc(-c4cc(F)c(F)c(F)c4)cc3)cc2)S1 (stereo unspecified),106%
4,Oc1ccc(Nc2nccc(-c3ccc4ccccc4c3)n2)cc1,7.93% (active)
5,CN1CCN(CCOc2ccc(-c3cnc4c(-c5cccc(F)c5)cnn4c3)cc2)CC1,10.7%
6,CCN1C(=O)N(CC)C2C1NN=c1s/c(=C\c3ccccn3)c(=O)n12 (stereo unspecified),-22.5% (active)
7,CCOC(=O)C(CNc1ccccc1)C(=O)OCC,101%
8,Cc1ccc(C2=NN(c3ccc(S(N)(=O)=O)cc3)C(c3cn(-c4ccccc4)nc3-c3ccccc3)C2)cc1 (stereo unspecified),16.5%
9,CCOC(=O)c1c(Cl)c2c(n1Cc1cc(OC)cc(OC)c1)-c1oncc1CCC2,0.728% (active)
10,CC1=CC(=O)C(C(C)=Nc2ccccc2Cl)C(=O)O1 (stereo unspecified),101%
11,CCCCCCCC(=O)SCC/C=C/[C@@H]1CC(=O)NCc2cccc(n2)CN(Cc2ccc3ccccc3c2)CC(=O)N[C@@H](C(C)C)C(=O)O1,11%
12,O=C1c2cccc3cccc(c23)C(=O)N1CCCCN1CCN(CCCCOc2ccc(-c3nc4ccc(N5CCOCC5)cc4[nH]3)cc2)CC1,92.6%
13,Cc1ccc(-c2nc3c(c(-c4ccccc4)nn3-c3ccccc3)c(-c3ccc(O)cc3)c2C#N)cc1,33%
14,C=C(C)[C@@H]1CC[C@]2(C)[C@H](CC=C3[C@@H]4C[C@](C)(C(=O)N5CCN(C)CC5)CC[C@]4(C)CC[C@]32C)[C@@]1(C)CCC#N,22.6%
15,Fc1ccc(Oc2ccc(Nc3ncnc4onc(-c5ccccc5)c34)cc2)cc1,86.9%
16,COc1ccc(-c2nc3c(c(-c4ccc(Cl)cc4)nn3-c3ccccc3)c(-c3ccccc3)c2C#N)cc1,114%
17,CC(C)(C)CC(C)(C)c1ccc(OCCSC(=N)N)cc1,22.2%
18,CCOC(=O)Nc1ccc2c(c1)C(=O)N(CC)c1ccccc1O2,-17% (active)

row,Structure (SMILES),growth
1,CN(C)C(=O)c1cc2cnc(Nc3ccc(-c4csc5c(=S)cc(N6CCOCC6)oc45)cc3)nc2n1C1CCCC1,-30.6% (active)
2,COc1ccccc1Nc1nc(-c2cc3cccc(C(F)(F)F)c3oc2=O)cs1,-5.62% (active)
3,CC(C)(C)c1cc(C(=O)Nc2ccccc2C(=O)NCCN)cc(C(C)(C)C)c1,-51.8% (active)
4,COc1ccc(-c2ccc3cc(C(=O)Nc4ccc(O)c(C(=O)/C=C/c5cc(OC)c(OC)c(OC)c5)c4)ccc3c2)cc1,95.5%
5,O=C(CCCCCNC(=O)c1cc(=O)c(O)co1)Nc1ccccc1,106%
6,O=C1Nc2ccccc2/C1=N/N1C(=O)CN(CCCl)C1=O,96.3%
7,COc1ccc(/C=C2\CN(Cc3cn(CCNc4ccnc5cc(Cl)ccc45)nn3)C/C(=C\c3ccc(OC)c(OC)c3)C2=O)cc1OC,-11.3% (active)
8,N#CC1=C(N)Oc2c(sc3c(Br)cccc23)C1c1ccc([N+](=O)[O-])cc1 (stereo unspecified),-13.7% (active)
9,COc1cc(/C=C/C(=O)Nc2ccc3c(c2)/C(=C\c2cccn2C)C(=O)N3)cc(OC)c1OC,40.6%
10,CN(C)S(=O)(=O)c1cccc(C(=O)Nc2nc(-c3ccc(F)c(F)c3)cs2)c1,61.1%
11,COc1ccc(-c2cc3c4c(nc5ccccc5c4c2)CC(c2cc(OC)c(OC)c(OC)c2)O3)cc1 (stereo unspecified),106%
12,O=C(c1ccccc1)N(C(=S)NCCc1ccc(Cl)cc1)c1ccc(Cl)cc1,23%
13,O=c1cc2oc3cc(O)c(O)cc3c(-c3ccccc3O)c-2cc1O,103%
14,CC(=O)c1ccc2c(c1)CCc1ccccc1-2,126%
15,COc1cc(C2C(C(=O)c3cccs3)=C(O)C(=O)N2CCN2CCOCC2)cc(OC)c1OC (stereo unspecified),120%
16,CCNc1nc(N2CC(=O)Nc3cc(OC)ccc32)c2ccccc2n1,-4.51% (active)
17,COc1ccc(C2NC3=C(CCCC3)C(C#N)(C#N)C2(C#N)C#N)cc1 (stereo unspecified),41.3%
18,O=C(/C=C/C12c3ccccc3C(c3ccccc31)C1C(=O)NC(=O)C12)c1ccc(Cl)cc1 (stereo unspecified),-6.98% (active)
